Measured values as given in PubChem BioAssay (NCI).
About 83,000 compounds went through this panel and 20% of them were active in at least one assay; those are over-represented in the sample as a whole.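 Percent growth is the endpoint: 0 to 100 indicates growth inhibition (40 means 60% inhibition), 0 means no net growth, and negative values indicate cell death.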 Activity calls are given as the source filed them. The calls were made as follows: active = growth percent below 10; inactive = the rest.

Key:
Assay in all cases: NCI-60 one-dose screen, 48 h (100 = growth as untreated, 0 = no growth, -100 = all killed)
Details in all cases: 10 µM unless noted
[1] = test system: NCI-H226 lung
[2] = test system: NCI-H322M lung
[3] = test system: HOP-62 NSCLC
[4] = test system: NCI-H460 lung
[5] = test system: NCI-H522 lung
[6] = test system: A549/ATCC NSCLC
[7] = test system: 786-0 renal
[8] = test system: COLO 205 colon
[9] = test system: DU-145 prostate
[10] = test system: K-562 leukemia
[11] = test system: MALME-3M melanoma
[12] = test system: MDA-MB-231 breast
[13] = test system: RXF 393 renal
[14] = test system: SF-268 CNS
[15] = test system: SF-295 CNS
[16] = test system: SF-539 CNS
[17] = test system: UACC-257 melanoma
[18] = test system: M14 melanoma
[19] = test system: HCT-15 colon

Measured: growth

CN(CCOc1ccc(CC2SC(=O)NC2=O)cc1)c1ccccn1 (stereo not given)
inactive: [1] 98.9% | [2] 95.3% | [3] 94.3% | [4] 102% | [5] 95.9% | [6] 99.2% | [7] 108% | [8] 82.7% | [9] 107% | [10] 118% | [11] 88.3% | [12] 86.5% | [13] 110% | [14] 105% | [15] 98.9% | [16] 104% | [17] 98.4% | [18] 99.7% | [19] 96.2%

CCOC(=O)c1c2c(c(C)n1Cc1ccc(OC)cc1)-c1nc(N)ncc1CC2
inactive: [1] 92.2% | [3] 83.5% | [4] 111% | [5] 114% | [6] 110% | [7] 98.5% | [8] 116% | [9] 116% | [10] 88.8% | [11] 132% | [12] 97.2% | [13] 116% | [14] 110% | [15] 104% | [16] 112% | [17] 121% | [18] 106% | [19] 113%

N#Cc1c2ccccc2c2n1-c1ccccc1OC(c1ccccc1)C2=O (stereo not given)
inactive: [1] 21.2% | [3] 32.6% | [4] 31.8% | [6] 10.4% | [7] 31.7% | [8] 63.9% | [9] 56.7% | [10] 13% | [12] 22.3% | [14] 30.1% | [15] 16.3% | [16] 77.2% | [17] 53.3% | [18] 41.4% | [19] 13.8%
active: [5] -43.7%

COc1cc(C(=O)/C=C/c2cccnc2Nc2ccccc2)cc(OC)c1OC
inactive: [15] 17.3%
active: [1] -96.2% | [2] 7.04% | [3] -74.2% | [4] -40.4% | [5] -68.7% | [6] 2.67% | [7] -83.1% | [9] -98.9% | [11] -71.5% | [12] -61.1% | [13] -97.4% | [14] -81.1% | [16] -54.8% | [17] -88.2% | [18] -70% | [19] -33.7%

CN(C(=O)c1ccccc1)N(C)C(=O)c1ccccc1
inactive: [1] 112% | [2] 96.6% | [3] 94.7% | [4] 109% | [5] 102% | [6] 103% | [7] 100% | [8] 102% | [9] 121% | [10] 107% | [11] 94.4% | [12] 107% | [13] 122% | [14] 116% | [16] 108% | [17] 113% | [18] 99.2% | [19] 111%

CCOC(=O)/C(=C/c1ccccc1)C(=O)c1ccccc1
inactive: [1] 84.3% | [2] 84.2% | [3] 74.9% | [4] 88.3% | [5] 67.6% | [6] 79.8% | [7] 80.5% | [8] 95.4% | [9] 50.3% | [10] 38.9% | [12] 81.4% | [14] 62% | [15] 83% | [16] 84.4% | [17] 64.1% | [18] 66.1% | [19] 51.9%

Cc1ccc(C=C2C(Cl)=C(Cl)C(Cl)=C2Cl)cc1
inactive: [10] 24.6%
active: [1] -79% | [2] -37.2% | [3] -58.6% | [4] -31.3% | [5] -57.2% | [6] -61.2% | [7] -86.8% | [8] -80.3% | [9] -45.3% | [11] -45.1% | [12] -6.71% | [14] -68.6% | [15] -19.5% | [16] -84.5% | [17] -83.2% | [18] -85.8% | [19] -69.5%

O=C1Cc2cc(CCn3cncn3)c(Cl)cc2N1
inactive: [1] 74.8% | [2] 92.7% | [3] 69.6% | [4] 83.9% | [5] 32.8% | [6] 59.8% | [7] 94.7% | [9] 96.5% | [11] 93.8% | [12] 56% | [13] 62% | [14] 110% | [15] 69.3% | [17] 51.7% | [18] 24% | [19] 54.6%

O=C(c1ccccc1)c1ccccc1Cl
inactive: [1] 105% | [2] 108% | [3] 105% | [4] 104% | [5] 92.4% | [6] 98.9% | [7] 98.8% | [9] 108% | [10] 100% | [11] 102% | [12] 105% | [13] 111% | [14] 109% | [15] 110% | [16] 100% | [17] 97.8% | [18] 101% | [19] 104%

Cc1ccccc1NC(=O)c1cc2ccccc2cc1O
inactive: [1] 77.1% | [3] 39.2% | [4] 38% | [5] 12.2% | [6] 39.3% | [7] 54.9% | [8] 119% | [9] 20.2% | [10] 10.9% | [12] 70.6% | [13] 22.2% | [14] 21.1% | [15] 86.4% | [16] 64.4% | [17] 68.1% | [18] 58.1% | [19] 48.5%
active: [11] -6.19%

O=C(/C(=N/O)S(=O)(=O)c1ccccc1)c1cccs1
inactive: [1] 102% | [2] 111% | [3] 94.4% | [4] 102% | [5] 143% | [6] 106% | [7] 99.8% | [8] 104% | [9] 115% | [10] 93.1% | [11] 106% | [12] 109% | [14] 106% | [15] 104% | [16] 109% | [17] 106% | [18] 105% | [19] 105%

Nc1ccc(C2=Nc3cccc4cccc(c34)S2)cc1
inactive: [1] 59.3% | [2] 88.1% | [3] 83.6% | [4] 89.5% | [5] 82.7% | [6] 81.5% | [7] 121% | [9] 98.2% | [10] 88.3% | [11] 94.5% | [12] 60% | [13] 107% | [14] 88.9% | [15] 73% | [16] 102% | [17] 84.3% | [18] 83.9% | [19] 54.5%

O=C(Nc1nc2ccccc2s1)c1cc(-c2ccc(F)cc2)n2nc(-c3ccccc3)cc2n1
inactive: [1] 89.1% | [2] 60.1% | [3] 63.8% | [4] 29.3% | [5] 101% | [6] 51.2% | [7] 11.7% | [8] 65.2% | [9] 89.1% | [10] 59.1% | [12] 64.6% | [13] 121% | [15] 40.3% | [16] 63.8% | [17] 69% | [18] 79.2% | [19] 53.7%

O=C(/C=C/c1cc2ccccc2[nH]c1=O)c1ccc(Cl)cc1
inactive: [1] 40.7% | [2] 62.4% | [3] 44.4% | [4] 12% | [6] 42.1% | [7] 43% | [8] 49.4% | [9] 12.4% | [10] 17.1% | [11] 46.4% | [12] 32.2% | [13] 12.9% | [14] 30.7% | [15] 42.7% | [17] 45.3% | [18] 44.7% | [19] 41.6%
active: [5] -57.5%

CCCCSc1cc(C)nc(N)n1
inactive: [1] 98.6% | [2] 97.1% | [3] 91.5% | [4] 103% | [5] 94.9% | [6] 97.8% | [7] 95.6% | [8] 112% | [9] 105% | [10] 94.8% | [11] 96.4% | [12] 104% | [13] 105% | [14] 98.8% | [15] 102% | [16] 95.7% | [17] 109% | [18] 99.2% | [19] 91.1%
